# Screening results: PubChem, National Center for Advancing Translational Sciences (NCATS)
# JMJD2A Tudor = blocks the human JMJD2A Tudor domain; Potency, µM (titrated, usually from 114 µM), usual class: inhibitors; actives 4.4% (n = 390,000); AlphaScreen JMJD2A-Tudor / H3K4me3 peptide binding; O75164; also: nearly all actives have a fitted effect of over 50% in size
# Target sequence (O75164 whole entry, looked up, the tested form may be a part): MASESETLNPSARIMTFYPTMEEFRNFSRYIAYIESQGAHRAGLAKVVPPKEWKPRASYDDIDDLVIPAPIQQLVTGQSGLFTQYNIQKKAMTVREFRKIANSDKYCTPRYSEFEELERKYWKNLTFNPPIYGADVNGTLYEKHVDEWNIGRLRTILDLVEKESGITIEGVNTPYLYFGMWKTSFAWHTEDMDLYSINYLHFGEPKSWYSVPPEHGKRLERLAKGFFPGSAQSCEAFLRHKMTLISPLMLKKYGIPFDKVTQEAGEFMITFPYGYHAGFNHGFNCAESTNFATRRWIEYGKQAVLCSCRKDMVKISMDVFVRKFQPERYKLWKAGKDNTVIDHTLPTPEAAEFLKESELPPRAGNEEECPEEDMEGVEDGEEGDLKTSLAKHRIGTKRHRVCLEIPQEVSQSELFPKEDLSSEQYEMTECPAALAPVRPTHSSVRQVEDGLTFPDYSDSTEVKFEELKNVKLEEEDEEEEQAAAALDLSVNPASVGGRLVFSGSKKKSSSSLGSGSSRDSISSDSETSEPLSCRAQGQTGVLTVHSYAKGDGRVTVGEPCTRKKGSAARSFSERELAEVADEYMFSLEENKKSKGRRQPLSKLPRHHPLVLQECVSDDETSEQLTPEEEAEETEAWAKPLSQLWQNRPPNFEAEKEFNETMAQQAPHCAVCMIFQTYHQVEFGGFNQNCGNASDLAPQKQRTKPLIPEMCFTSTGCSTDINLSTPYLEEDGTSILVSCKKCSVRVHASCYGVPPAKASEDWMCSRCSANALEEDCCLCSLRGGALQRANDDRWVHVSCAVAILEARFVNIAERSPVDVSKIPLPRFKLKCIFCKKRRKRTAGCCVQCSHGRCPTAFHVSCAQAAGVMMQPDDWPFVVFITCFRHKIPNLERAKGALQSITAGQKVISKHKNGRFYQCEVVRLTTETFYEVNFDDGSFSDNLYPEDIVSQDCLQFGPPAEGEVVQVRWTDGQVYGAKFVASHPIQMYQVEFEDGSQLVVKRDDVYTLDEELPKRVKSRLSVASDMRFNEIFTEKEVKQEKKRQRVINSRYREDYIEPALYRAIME
# G9a inh = inhibitors of human histone lysine methyltransferase G9a. Q96KQ7. G9a H3K9 monomethylation, AlphaScreen, 2 h. Potency, µM (titrated, usually from 102 µM), actives largely listed as inhibitors. actives 8.8% (n = 350,000); also: nearly all actives have a fitted effect of over 75% in size
#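 Chemiluminescent proximity detection of H3K9 monomethylation, read after 10 min bead incubation in the dark. Reaction: 20 nM G9a, 500 nM biotin-H3K9 peptide, 20 uM SAM cofactor, 2 h, room temperature, following 15 min enzyme-compound preincubation.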
# BAZ2B inh = inhibitors of human BAZ2B bromodomain | Q9UIF8 | AlphaScreen BAZ2B-H3K14Ac peptide displacement | Potency, µM (titrated, usually from 114 µM), hits mostly inhibitors | actives 4.4% (n = 360,000); also: nearly all actives have a fitted effect of over 60% in size
#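 AlphaScreen luminescence quantifies BAZ2B engagement of H3K14Ac peptide; the protein and biotinylated peptide are both at 50 nM final, buffer PBS pH 7.4 with 0.01% Tween-20, all steps at room temperature.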
# Sfp PPTase inh = inhibitors of Bacillus subtilis Sfp phosphopantetheinyl transferase | AID 1490 | Q9F4F7 | Biochemical Sfp PPTase activity, qHTS | Potency, µM, hits mostly inhibitors | actives 3.5% (n = 310,000);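 also: the enzyme is Sfp with the accession as filed and its product quenches rhodamine fluorescence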
#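 With Hepes-Na pH 7.6 buffer containing 10 mM MgCl2, Sfp (15 nM) modified BHQ-2-YbbR (12.5 uM) using rhodamine-CoA (5 uM). Two reads 30 minutes apart at 525/598 nm yielded each well's rate.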
# HP1b binding inh = HP1-beta chromodomain-methylated histone interaction inhibition; P83916; Potency, µM (series often up to 114 µM), actives largely listed as inhibitors; actives 0.56% (n = 390,000); AID 540317; AlphaScreen HP1-beta / biotin-H3K9me3 peptide binding; also: nearly all actives have a fitted effect of over 70% in size
#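 Compound inhibition of the preformed complex between 50 nM HP1-beta and 50 nM biotinylated H3K9me3 peptide was read by AlphaScreen. Buffer was PBS pH 7.4 with 0.01% Tween-20. Incubations ran 30 min at room temperature, with 10 ug/mL donor/acceptor beads.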
# L3MBTL1 block = blocks human L3MBTL1; actives 0.66% (n = 230,000); Q9Y468; AlphaScreen L3MBTL1–H3K9me1 peptide binding; Potency, µM (highest dose often 57.1 µM), actives largely listed as inhibitors; also: nearly all actives have a fitted effect of over 60% in size
#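 AlphaScreen proximity signal between nickel-chelate acceptor and streptavidin donor beads (final 10 ug/mL) reports binding of 50 nM L3MBTL1 to 75 nM biotin-H3 K9me1 peptide; complex incubated with compounds 30 min at room temperature; cefsulodin titration as control.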
# A number is an active result; . = inactive; ? = inconclusive; / = no result given; [ ] = another dose, or the depositor's remark. A selection: hits, their analogues and other compounds. The true share with any hit is near 12%. Calls follow the shape of the dose curve; as a rule, active = well fitted curve in the direction sought with a large enough effect; inconclusive = small, poorly fitted or top-dose-only effect, or another doubt; inactive = no such curve, though single readings can be large; an effect the other way counts as inactive or inconclusive.
SMILES,JMJD2A Tudor,G9a inh,BAZ2B inh,Sfp PPTase inh,HP1b binding inh,L3MBTL1 block
COc1cc2cnc(-c3ccccc3)c(-c3cccc(C(F)(F)F)c3)c2cc1OC,.,.[0.501 µM],56.2µM,/,.,.
CCOC(=O)C1=C(C)N=c2s/c(=C/c3ccc(OCC(=O)O)cc3)c(=O)n2C1c1cc(OC)c(OC)c(OC)c1 (configuration not stated),.,/,.,.,.,.
CC(=O)Nc1ccc(S(=O)(=O)Nc2ccc3c(c2)CCC3)cc1,.,44.7µM,.,.,.,/
CCC1C/C(=C\c2cc(OC)c(OC)cc2OC)C(=O)/C(=C/c2cc(OC)c(OC)cc2OC)C1 (configuration not stated),18µM,25µM,10µM,56µM,?,/
COc1ccc(CCNC(=O)CCCn2nc(C)c3sc4ccccc4c3c2=O)c(OC)c1,.,.,.,/,.,/
COc1ccc(-n2c(Cc3cccn3C)nnc2SCC(=O)N2CCC(C)CC2)cc1,.,?,.,?,.,.
COc1ccc2c(c1)/C(=N/OC(=O)c1cccs1)CCC2,.,.,.,.,.,/
CCOC(=O)/C(=C\c1cccc(O)c1)c1nc2sc(C)c(C)c2c(=O)[nH]1,56µM,3.2µM,.,7.1µM,28µM,.
COc1ccc(C(=O)Nc2ccccc2C(=O)Nc2ccc(C(=O)O)cc2)cc1,.,?,.,.,.,.
CCCCn1cnc2cc(NCc3ccccc3Cl)ccc21,39.8µM,14.1µM,35.5µM,/,?,/
O=S(=O)([O-])CCC[n+]1c(SCCCS(=O)(=O)O)sc2ccc(Cl)cc21,79.4µM,25.1µM,?,3.16µM,.,.
CCN1C(c2ccccc2)=C(c2ccccc2)S/C1=C\C=C1/SC(=S)N(C)C1=O,7.9µM,/,/,/,8.9µM,/
CCn1c(SCC(=O)Nc2nc(-c3ccc(C)cc3)cs2)nnc1-c1ccccc1,.,.,.,.,.,/
CCCCC(=O)Nc1cc([N+](=O)[O-])ccc1Cl,.,.,.,.,.,.
COc1ccc(-c2cc(C(F)(F)F)n3ncc(C(=O)NCc4ccco4)c3n2)cc1,.,.,.,56.2µM,.,.
CCN(CC)CCN(C(=O)c1ccc2c(c1)OCCO2)c1nc2ccc(C)cc2s1,?,79µM,35µM,.,.,/
CCn1c2ccccc2c2nnc(SCCN3CCOCC3)nc21,.,.[0.501 µM],.,?,.,.[2.29 µM]
CCOC(=O)C1CCCCN1Cc1ccc(-c2ccccc2)cc1 (configuration not stated),20µM,?,.,.,.,.
CCCc1cc(=O)n(-c2nc3ccccc3s2)[nH]1,.,/,.,.,.,.
Cn1c(=O)[nH]c2cc3ccccc3cc21,.,1.3µM,.,.,.,.
O=C(NCCN1C(=O)S/C(=C/c2cccnc2)C1=O)c1cccs1,.,.[12.7 µM],.,/,.,.
CN(CC(=O)Nc1cc([N+](=O)[O-])ccc1Cl)Cc1ccc(Br)cc1,?,11.2µM,?,?,.,.
CCOC(=O)C1CCCCN1Cc1cccc(Oc2ccccc2)c1 (configuration not stated),.,.,.,.,.,.
Cc1cc2cc(CNC(=O)c3ccc(C)c([N+](=O)[O-])c3)ccc2[nH]1,?,56.2µM,?,.,.,.
CSc1nc(O)c(C(c2cccc([N+](=O)[O-])c2)c2c(O)nc(SC)[nH]c2=O)c(=O)[nH]1,.,28µM,?,.,.,.
SMILES,JMJD2A Tudor,G9a inh,BAZ2B inh,Sfp PPTase inh,HP1b binding inh,L3MBTL1 block
CCCCCOc1ccc(/C=C/C(=O)Nc2sc3c(c2C(=O)OCC)CCC3)cc1OC,.,.,.,/,.,/
O=c1c2c3c(sc2n(CCN2CCCCC2)c(=O)n1Cc1ccco1)CCCCC3,?,50µM,.,.,.,/
COc1cccc(OC)c1C1=Nn2c(nnc2-c2ccccc2O)SC1,.,/,/,.,/,/
CC(NC(=O)c1ccc(F)cc1)c1nc2ccccc2[nH]1 (configuration not stated),.,.,.,/,.,/
CC1=C/C(=C/N(C)C)C(=O)O1,.,?,.,.,.,?
Cc1ccc(C2=[N+]([O-])C3(CCCCC/C3=N\NC(N)=S)N(O)C2(C)C)o1 (configuration not stated),/,?,?,71µM,/,/
C[C@@H]1NC(=O)[C@H](CC(N)=O)NC(=O)c2cc([N+](=O)[O-])cc(I)c2OCC[C@@H](C(=O)NC(CC(=O)O)C(N)=O)NC1=O (some centres not stated),.,28.2µM,.,.,.,.
COC(=O)CN1CCN(C(=O)c2ccco2)CC1,.,/,.,.,.,/
Cc1occc1C(=O)Nc1sc2c(c1C(N)=O)CCCCC2,.,13µM,.,25µM,.,.[11.4 µM]
CC1(OC(=O)CCc2ccccc2)C(=O)C=C2C=C(c3ccc(C#N)cc3)OC=C2C1=O (configuration not stated),/,/,/,.,/,/
O=C(Nc1ccc(C(=O)N2CCN(c3ccc(Cl)cc3)CC2)cc1)C1=CSCCO1,?,.,.,.,.,/
Cc1occc1C(=O)NNC(=S)Nc1cccc([N+](=O)[O-])c1,.,11µM,.,.,.,.
Cc1cc2c(cc1C)NC(CC(=O)NCc1ccccc1)C(=O)N2 (configuration not stated),.,3.2µM,.,.,.,.
Fc1cccc(Cl)c1C1Nc2cccc3cccc(c23)N1,?,/,32µM,.,.,/
Cc1ccc(Cl)cc1Nc1nc(-c2sc(NC(=O)c3cccc(Cl)c3)nc2C)cs1,/,32µM,?,.,/,.
CC(=O)Nc1ccc(Nc2ccccc2)cc1,.,/,.,.,.,.
COC(=O)c1ccc(NC(=S)NC(=O)C2CCC2)cc1,.,79.4µM,.,.,.,/
COc1ccc(C)cc1NC(=O)N1CCN(S(=O)(=O)c2ccc3c(ccn3C)c2)CC1,.,.,.,/,.,/
COc1cccc(CNC(=O)Cn2nc3c(cc2=O)CCCC3)c1OC,.,.,.,/,.,/
COc1ccc(NC(=S)NC(=O)c2cc3ccccc3o2)c(OC)c1,.,10µM,.,.,.,/
CCNc1nc(C#N)nc(Nc2ccccc2)n1,.,/,/,/,.,/
CCCn1nnnc1NC(=O)c1ccc(C)cc1Cl,?,22.4µM,56.2µM,.,.,.
